Hits are enriched below; roughly 11% of the tested compounds scored in any of these assays.
HPGD inh: HPGD (human) dehydrogenase inhibition. P15428. Potency, µM, for the others: at the top dose activity change, negative = inhibition, usual class: inhibitors. purified HPGD, NADH fluorescence kinetic, PGE2 substrate. AID 894. 150,000 compounds, 4.3% hits; note: potency is the fitted concentration of half-maximal effect
Target sequence (P15428 whole entry, looked up): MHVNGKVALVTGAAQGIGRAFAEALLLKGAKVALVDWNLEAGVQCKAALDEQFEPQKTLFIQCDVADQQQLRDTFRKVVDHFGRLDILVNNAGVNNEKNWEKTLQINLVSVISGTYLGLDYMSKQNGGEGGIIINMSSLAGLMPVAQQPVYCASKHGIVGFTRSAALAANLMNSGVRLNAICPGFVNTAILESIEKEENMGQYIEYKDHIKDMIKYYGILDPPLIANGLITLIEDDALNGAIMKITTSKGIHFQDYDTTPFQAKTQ
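20 nM HPGD preincubated 15 min at room temperature with compound in 50 mM Tris-HCl pH 8, 0.01% Tween 20. Started with 1 mM NAD+ and 30 uM prostaglandin E2; NADH fluorescence (360/450 nm) read 5 times over 30-s intervals, last minus first.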
ALDH1A1 block: blocks purified human ALDH1A1 activity | P00352 | Purified ALDH1A1, NADH fluorescence, propionaldehyde substrate | Potency, µM (top dose mostly 75.3 µM), without a hit: at the highest dose activity, negative = inhibition, actives largely listed as inhibitors | 220,000 compounds, 7.3% hits | AID 1030;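 note: potency is the fitted concentration of half-maximal effect; plate controls were no enzyme wells and a reference inhibitor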
PNC assembly inh: blocks assembly of the perinucleolar compartment | PC3M PTB-GFP, PNC prevalence imaging, 16 h; hits give low values | activity change (PNC), negative = inhibition, % at 10 µM | 140,000 compounds, 3.1% hits | AID 2417;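 active = readout at or below -70, meaning at least 70% loss of cells showing the perinucleolar compartment, a nuclear body marking cancer cells; inconclusive = readout between -30 and a set limit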;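 note: plate controls were DMSO wells for no effect and camptothecin positive control wells for full effect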
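PC3M cells stably expressing PTB-GFP, 750–1000 cells/well, treated 16 h at 37 °C with compound (23 nl of library stock), in duplicate. After paraformaldehyde fixation and Hoechst stain, imaged at 20x; PNC prevalence scored by image analysis.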
An asterisk follows results filed as active; ? = inconclusive; . = no result shown; [ ] = another dose, or the depositor's remark. Unless noted, calls come from the whole dose curve; as a rule, active = well fitted inhibition curve with a large enough effect (not every such curve was filed as active); inconclusive = small, poorly fitted or top-dose-only effect, or another doubt; inactive = no such curve, though single readings can be large or run the other way. Unless noted, % is set by controls: 0 for no effect and ±100 for the full control effect.

SMILES | HPGD inh | ALDH1A1 block | PNC assembly inh
COc1cc(/C(C)=N\NC(N)=S)cc(OC)c1OC | -4% | 12% | ?
Cc1ccc(S(=O)(=O)Cn2nnnc2C(c2ccc(F)cc2)N2CCC(C(N)=O)CC2)cc1 (stereo not drawn) | -7% | -4% | -5
COc1ccc(NC(=O)Nc2ccc3c(c2)CCC3)cc1OC | . | 4% | .
O=C(Nc1cc(C(F)(F)F)ccc1-n1cncn1)c1ccc(-c2ccccc2)cc1 | ? | ? | -19
COC(=O)c1ccc(N=NNc2cccc(Br)c2)cc1 | -13% | 1% | 93
NNC(=O)/C=C/c1ccc(Cl)cc1Cl | . | 13µM* | .
O=C(Nc1c(Cl)ccc2nsnc12)c1cccnc1 | -3% | 0% | -16
O=[N+]([O-])c1cccc(Cl)c1NCCNS(=O)(=O)c1ccc(Cl)cc1 | -5% | ? | ?
O=C1c2ccccc2C(=O)N1/N=C/c1ccc(O)c(O)c1 | -30% | -8% | 17
O=C1C=C(Nc2ccc(Cl)cc2Cl)CC(c2ccco2)C1 (stereo not drawn) | . | 5% | .
CCCC/C(C)=N/NC(=O)C(=O)NCCc1ccccc1 | 0% | 8% | 23
O=c1[nH]nc(SCCS(=O)(=O)c2ccc(F)cc2)n1-c1ccccc1 | . | 2.8µM* | .
Cc1cccc(NC(=O)C2C3C=CC(C4CC34)C2C(=O)O)c1 (stereo not drawn) | -21% | -7% | -119*
O=C(NCCO)c1ccc(Cl)cc1 | -3% | -3%[13.5 µM] | .
COCCn1nnnc1CN1CCC(NC(=O)c2ccc(Br)cc2)CC1 | -11% | 5% | -100*
CC1(C)CC(=O)C(N=Nc2ccc(Cl)cc2)=C(O)C1 | -14% | ? | 16
CCC(=O)N1CCCc2cc(S(=O)(=O)NCc3cccs3)ccc21 | -7% | ? | 12
CCOc1ccccc1-c1ccc(C(=O)NCc2ccccc2)o1 | ? | ? | 47
Cc1ccc(-c2n[nH]c(=S)n2/N=C/c2ccc(C)o2)cc1 | 13µM* | ? | 19
Cc1cc2cc(CNC(=O)c3ccc(S(=O)(=O)N(C)C)cc3)ccc2n1C | 0% | -11% | -26
O=C(CCc1ccccc1)NC(=S)Nc1cccc(Br)c1 | -26% | ? | -9
CSc1ccc(S(=O)(=O)Nc2ccc(NC(C)=O)cc2)cc1 | -3% | ? | -8
c1ccc(Cn2nnc3c(Nc4ccc5c(c4)OCO5)nc(C4CC4)nc32)cc1 | ? | 274% | ?
COC(=O)CCc1c(C)nc(N)[nH]c1=O | 1% | 3% | -112*
CN(C(=O)c1cccn(Cc2ccccc2)c1=O)c1ccccc1 | . | -3% | .
SMILES | HPGD inh | ALDH1A1 block | PNC assembly inh
Cc1cc(NC(=O)COC(=O)c2cc(S(=O)(=O)N3CCOCC3)ccc2N2CCCCC2)no1 | -3% | 1% | 16
CCOC(=O)C1CCCN(Cc2cc(Br)c(OC)cc2OC)C1 (stereo not drawn) | -5% | ? | ?
CCCCSc1nnc2[nH]c(=O)cc(N)n12 | 16µM* | ? | 25
CCCCN(CC)S(=O)(=O)N1CCC(C(=O)NCCCN2CCOCC2)CC1 | ? | ? | 0
N#C/C(=N\Nc1ccc(S(=O)(=O)N2CCc3ccccc32)cc1)C(N)=S | . | 6.3µM* | .
O=C(CSc1nncc2ccccc12)N1CCOCC1 | 28µM* | ? | 17
CCOC(=O)c1[nH]cc(-c2ccccc2)c1N1CCOCC1 | 4µM* | 2.8µM* | -14
O=[N+]([O-])c1cc(S(=O)(=O)c2ccc(N3CCCCC3)c([N+](=O)[O-])c2)ccc1N1CCCCC1 | -14% | 9% | 38
Cc1ccc(CNC(=O)Cn2c([N+](=O)[O-])cnc2C)cc1 | -18% | -9% | ?
Cc1ccc(C(C#N)N2CCOCC2)cc1 (stereo not drawn) | -6% | -11% | -12
CC1=C(C#N)C(c2cccnc2)C2=C(N1)c1ccccc1C2=O (stereo not drawn) | . | -1% | .
Nn1c(SCC(=O)N2CCCc3ccccc32)nncc1=O | . | -12% | .
N#CCC(=O)Nc1ccc(C(=O)Nc2cccc(S(N)(=O)=O)c2)cc1 | . | -2% | .
C[C@@H]1CC2(OC3C[C@@]4(C)C5=CC[C@H]6C(C)(C)C(O[C@@H]7OC[C@@H](O)[C@H](O)[C@H]7O)CC[C@@]67C[C@@]57CC[C@]4(C)C31)OC(O)C1(C)OC21 (stereo partly drawn) | -8% | ? | .
O=C(c1cnc(-c2ccc(Cl)cc2)s1)c1ccc(Cl)cc1Cl | 35µM* | -5% | 62
COc1ccc(Oc2ccc(/C=C/C(=O)c3ccc(O)cc3)cc2[N+](=O)[O-])cc1 | -23% | ? | -113*
CCOC(=O)c1cc2n(c1/N=C/N(C)C)-c1ccccc1C2=O | -14% | 18µM* | -26
CN(C)c1ccc(C(=O)N2CC(=O)N(CCc3ccccc3)C(=O)C2)cc1 | ? | 6.3µM* | -2
Cc1ccc(-c2nnc(Nc3ccc4c(c3)OCO4)c3ccccc23)cc1S(=O)(=O)NC(C)C | -3% | -10% | -4
O=S(=O)(c1ccc(NC(=S)NCCC(c2ccccc2)c2ccccc2)cc1)N1CCOCC1 | -16% | 13µM* | 43
NC(CC(=O)O)c1ccc(Br)cc1 (stereo not drawn) | -3% | 1% | ?
CC(C)(C)Sc1ccc(/C=N/O)cc1[N+](=O)[O-] | . | 22µM* | .
COc1cccc(Nc2ncnc3c2cnn3C)c1 | -10% | -5% | 4
Cc1ccc(-c2cc(C(F)F)nc(NCC3CCCO3)n2)cc1 (stereo not drawn) | ? | -8% | -17
Cc1cccc2cc(CN(CCN(C)C)C(=S)Nc3ccccc3)c(=O)[nH]c12 | -4% | ? | -99*
SMILES | HPGD inh | ALDH1A1 block | PNC assembly inh
C[C@@H](NC(=O)c1nc[nH]c1C(=O)N[C@@H](Cc1ccccc1)C(=O)OC(C)(C)C)c1ccccc1 | . | 1% | .
COc1ccc(N2C(=O)CC(Sc3ccccc3C(=O)O)C2=O)c([N+](=O)[O-])c1 (stereo not drawn) | . | 1µM* | .
Cn1cccc1Cc1nnc(SCC(=O)NCc2ccccc2Cl)n1-c1ccc(F)cc1 | -5% | -13% | 56
Cc1ccc(C(=O)Nc2cc([N+](=O)[O-])ccc2C)cc1 | . | 13% | .
CC(C)Oc1ccc(C(CC(=O)NCc2ccco2)c2ccccc2)cc1 (stereo not drawn) | 11µM* | ? | 38
Cc1sc2ncn(CC(=O)NCc3ccccn3)c(=O)c2c1S(=O)(=O)N1CCOCC1 | -14% | 5% | -100*
CC(=O)NC(C)C(=O)OCC(=O)Nc1ccc(Br)cc1 (stereo not drawn) | -11% | ? | -6
O=C(CSc1nnc(-c2ccncc2)n1-c1ccccc1)N1CCN(c2ccc(Cl)cc2)CC1 | 2% | 18% | 2
N#C/C(C(=O)N1CCOCC1)=C1/SC(Cc2ccccc2Cl)C(=O)N1c1ccccc1 (stereo not drawn) | 0% | -5% | 22
Cc1cnc(NC(=O)c2cc3c(s2)CCCC3)s1 | ? | ? | 13

Compound activity from PubChem BioAssay.
